# In PubChem BioAssay:
# Results filed as inconclusive are left out. Calls of active or inactive are those of the source.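 Rule for the calls, unless noted: active = GFP response, as percent of the DMSO control, above the screen-wide mean plus 3 SD, about 139; inconclusive = no response measured because the compound's own fluorescence interfered; inactive = the rest.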
# How the values were obtained:
# [1] = yeast TOR pathway RPL19A-GFP modulators, primary screen, cell-based, S. cerevisiae, multiplex flow cytometry (AID 1862; in the data active = percent of DMSO control GFP below about 86%;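 note: lower values mimic rapamycin by blocking the RPL19A rise seen in DMSO cells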); conditions: S. cerevisiae RPL19A-GFP strain, flow cytometry fluorescence, 3 h; at 10 µM; stronger effect = lower value
# [2] = modulators of MEP2-GFP levels in yeast, primary screen, S. cerevisiae, multiplex flow cytometry (AID 1867);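 note: median GFP channel fluorescence of barcode-gated MEP2-GFP cells measured by flow cytometry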; conditions: S. cerevisiae MEP2-GFP strain, 3 h, at 10 µM, stronger effect = higher value, 100% means same as DMSO wells
# [3] = modulators of CIT2-GFP expression in yeast, primary screen, S. cerevisiae, GFP fusion, multiplex flow cytometry (AID 1870;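 active = percent response above a set limit, the screen-wide mean plus 3 SD, cut at about 130% in these data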;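 note: barcoded CIT2-GFP strain pooled with four other GFP strains with rapamycin as positive control; median GFP fluorescence per well over plate mean of DMSO wells so 100% = DMSO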); conditions: 3 h, at 10 µM, stronger effect = higher value
# [4] = modulators of LAP4-GFP expression in yeast, primary screen, S. cerevisiae, multiplex flow cytometry (AID 1873;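 active = GFP signal, as percent of the solvent control, above the screen mean plus 3 SD, about 149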); conditions: 3 h, at 10 µM, stronger effect = higher value
# [5] = modulators of AGP1-GFP expression in yeast TOR pathway, primary screen, cell-based, multiplex flow cytometry, S. cerevisiae (AID 1887;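 active = GFP signal above the screen-wide mean plus 3 SD, that is over about 124.5% of the solvent control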;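 note: AGP1-GFP fusion strain of S. cerevisiae within a five-strain barcoded multiplex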); conditions: 3 h, at 10 µM, stronger effect = higher value
# [6] = inhibitors of CD8+ T cell-vesicle binding, pilot screen, LFA-1/ICAM-1 modulator project, MLPCN validation set, flow cytometry (AID 2523;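 active = response below a set limit, under 55% cells CD8-positive and vesicle-bound, and CD8 cells' 90th-percentile brightness under 279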;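 for vesicle binding response: mean PE anti-B7-1 fluorescence of CD8+ cells relative to row control; 100% = QL9-loaded vesicles with DMSO vehicle in the same plate row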); conditions: 2C mouse CD8+ T cells, at 7 µM, stronger effect = lower value; double positive events: measured here: CD8+/vesicle+ event percentage
# [7] = target: Integrin beta-1 (Homo sapiens) + Integrin alpha-4 (Homo sapiens) (UniProt P13612+P05556); test: inhibition of HUTS-21 binding to VLA-4, pilot screen, VLA-4 allosteric modulator project, U937 cells, HUTS-21 mAb, flow cytometry, validation set (AID 2674;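 active = inhibition above 50%, about 3 SD of the validation set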;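 note: antibody binding induced by the VLA-4 ligand LDV present at three times its Kd; 0% = LDV ligand with antibody and no compound and 100% = antibody without LDV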); conditions: HUTS-21 LIBS mAb binding, at 6.7 µM, stronger effect = higher value, binding induced by LDV ligand
# Sequence of Integrin beta-1 (Homo sapiens) + Integrin alpha-4 (Homo sapiens) (P05556 whole entry, looked up): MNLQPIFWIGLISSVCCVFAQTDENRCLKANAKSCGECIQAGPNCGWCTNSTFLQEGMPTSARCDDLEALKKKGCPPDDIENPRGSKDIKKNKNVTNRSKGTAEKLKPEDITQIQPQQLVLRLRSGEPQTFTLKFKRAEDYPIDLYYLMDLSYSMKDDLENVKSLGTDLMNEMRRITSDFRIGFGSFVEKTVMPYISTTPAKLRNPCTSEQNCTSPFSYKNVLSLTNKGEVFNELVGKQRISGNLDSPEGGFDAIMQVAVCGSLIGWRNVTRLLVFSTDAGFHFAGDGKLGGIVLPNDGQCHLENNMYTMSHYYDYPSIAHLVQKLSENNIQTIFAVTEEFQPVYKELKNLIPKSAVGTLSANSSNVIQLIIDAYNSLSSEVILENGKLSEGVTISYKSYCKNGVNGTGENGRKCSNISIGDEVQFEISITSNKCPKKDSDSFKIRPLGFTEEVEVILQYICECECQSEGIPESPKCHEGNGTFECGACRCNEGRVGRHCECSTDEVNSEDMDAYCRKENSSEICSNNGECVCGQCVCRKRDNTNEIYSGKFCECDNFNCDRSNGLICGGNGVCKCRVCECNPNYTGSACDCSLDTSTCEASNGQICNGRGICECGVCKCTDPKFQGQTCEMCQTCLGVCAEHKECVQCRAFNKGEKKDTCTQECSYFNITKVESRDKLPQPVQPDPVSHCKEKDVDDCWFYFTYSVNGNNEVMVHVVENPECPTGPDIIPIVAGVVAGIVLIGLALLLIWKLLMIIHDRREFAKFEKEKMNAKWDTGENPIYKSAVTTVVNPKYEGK
# Sequence of Integrin beta-1 (Homo sapiens) + Integrin alpha-4 (Homo sapiens) (P13612 whole entry, looked up): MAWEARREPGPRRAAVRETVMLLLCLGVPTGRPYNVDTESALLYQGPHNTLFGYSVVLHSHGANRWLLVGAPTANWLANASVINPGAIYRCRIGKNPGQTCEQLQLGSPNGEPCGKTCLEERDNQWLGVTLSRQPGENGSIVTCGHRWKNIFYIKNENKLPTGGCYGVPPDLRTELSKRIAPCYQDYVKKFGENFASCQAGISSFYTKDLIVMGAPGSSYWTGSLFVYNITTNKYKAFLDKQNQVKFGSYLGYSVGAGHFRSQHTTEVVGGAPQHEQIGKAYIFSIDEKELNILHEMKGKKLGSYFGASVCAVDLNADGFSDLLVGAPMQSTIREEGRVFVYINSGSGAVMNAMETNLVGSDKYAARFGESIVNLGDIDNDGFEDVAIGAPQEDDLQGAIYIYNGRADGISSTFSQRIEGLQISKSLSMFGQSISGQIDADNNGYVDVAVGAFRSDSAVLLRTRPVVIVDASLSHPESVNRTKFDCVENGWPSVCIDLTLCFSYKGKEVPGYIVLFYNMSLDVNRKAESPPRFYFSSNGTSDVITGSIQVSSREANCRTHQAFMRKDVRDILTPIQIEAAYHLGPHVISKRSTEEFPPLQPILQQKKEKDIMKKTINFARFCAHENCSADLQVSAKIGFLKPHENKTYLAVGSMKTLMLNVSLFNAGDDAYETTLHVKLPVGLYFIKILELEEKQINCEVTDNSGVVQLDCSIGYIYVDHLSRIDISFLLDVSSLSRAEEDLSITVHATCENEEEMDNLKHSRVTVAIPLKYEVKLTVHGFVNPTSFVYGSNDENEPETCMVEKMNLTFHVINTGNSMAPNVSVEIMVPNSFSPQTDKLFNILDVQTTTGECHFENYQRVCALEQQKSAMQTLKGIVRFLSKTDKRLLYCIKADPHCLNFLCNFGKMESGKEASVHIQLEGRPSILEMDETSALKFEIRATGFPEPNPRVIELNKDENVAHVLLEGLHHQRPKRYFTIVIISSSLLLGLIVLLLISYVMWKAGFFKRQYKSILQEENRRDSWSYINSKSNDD
# [8] = superoxide lowering in aged yeast cells, pilot screen, validation compound set (AID 2706;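 active = superoxide response below 65% of plate, a cut near 3 SD across the whole screen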;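 note: yeast exposed to compound for one week at 30 degrees C before staining; 100% = mean of all compound wells on the same plate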); conditions: S. cerevisiae aging, superoxide DHE fluorescence; at 10 µM; stronger effect = lower value
# [9] = target: Beta-adrenergic receptor kinase 1 (Homo sapiens) (UniProt P25098); test: GRK2 binders displacing RNA aptamer, biochemical, validation, human GRK2, bead flow cytometry (AID 488806;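 active = aptamer binding inhibition above 30%, about 3 SD of noise from non-fluorescent compounds; inactive = inhibition at or below 30%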); conditions: bead-bound GRK2, FAM-aptamer displacement, at 10 µM, stronger effect = higher value
# Sequence of Beta-adrenergic receptor kinase 1 (Homo sapiens) (P25098 whole entry, looked up): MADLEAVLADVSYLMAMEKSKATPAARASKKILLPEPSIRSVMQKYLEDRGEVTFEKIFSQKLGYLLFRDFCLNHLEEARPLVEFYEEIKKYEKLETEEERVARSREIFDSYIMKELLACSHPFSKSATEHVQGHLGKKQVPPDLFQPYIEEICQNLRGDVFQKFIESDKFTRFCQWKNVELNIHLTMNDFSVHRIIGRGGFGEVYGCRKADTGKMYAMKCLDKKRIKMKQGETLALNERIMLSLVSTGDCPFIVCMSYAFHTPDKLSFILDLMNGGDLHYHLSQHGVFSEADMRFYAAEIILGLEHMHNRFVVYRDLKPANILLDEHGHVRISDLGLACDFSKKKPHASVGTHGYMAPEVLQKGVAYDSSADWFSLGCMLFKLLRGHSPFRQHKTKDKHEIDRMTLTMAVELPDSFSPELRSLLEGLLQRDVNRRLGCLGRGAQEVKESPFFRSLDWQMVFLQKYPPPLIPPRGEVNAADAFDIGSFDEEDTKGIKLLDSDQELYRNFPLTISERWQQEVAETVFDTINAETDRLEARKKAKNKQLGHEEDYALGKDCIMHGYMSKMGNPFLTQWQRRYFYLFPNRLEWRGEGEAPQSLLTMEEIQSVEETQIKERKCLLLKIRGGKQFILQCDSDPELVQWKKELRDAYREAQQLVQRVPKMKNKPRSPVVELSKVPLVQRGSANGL
# [10] = target: Beta-2 adrenergic receptor (Homo sapiens) (UniProt P07550); test: beta2AR agonists driving receptor internalization, pilot screen, cell-based, FAP fluorogen, flow cytometry, validation set (AID 504459;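 active = percent response above 42, roughly 3 SD of non-fluorescent test compounds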;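 note: agonist-driven loss of surface beta2AR via internalization measured by FAP dye flow cytometry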); conditions: Am2.2-beta2AR cells, FAP surface receptor flow cytometry; at 10 µM; stronger effect = higher value
# Sequence of Beta-2 adrenergic receptor (Homo sapiens) (P07550 whole entry, looked up): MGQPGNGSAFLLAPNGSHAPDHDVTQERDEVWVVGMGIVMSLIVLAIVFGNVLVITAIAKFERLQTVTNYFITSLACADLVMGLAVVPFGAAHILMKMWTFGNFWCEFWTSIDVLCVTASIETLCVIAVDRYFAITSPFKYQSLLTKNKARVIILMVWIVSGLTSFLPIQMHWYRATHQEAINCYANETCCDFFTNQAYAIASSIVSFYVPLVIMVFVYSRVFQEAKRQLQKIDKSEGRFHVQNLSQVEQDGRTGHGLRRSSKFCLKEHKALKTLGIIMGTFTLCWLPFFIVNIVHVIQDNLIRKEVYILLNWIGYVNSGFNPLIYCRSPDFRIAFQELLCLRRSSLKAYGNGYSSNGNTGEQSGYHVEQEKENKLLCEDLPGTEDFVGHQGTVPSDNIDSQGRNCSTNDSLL
# [11] = target: AP-2 complex subunit beta (Homo sapiens) (UniProt P63010); test: inhibitors of arrestin peptide binding to AP2, pilot screen, biochemical, validation set, GST-AP2 beads, flow cytometry (AID 504541;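 active = inhibition above 54%, about 3 SD of non-fluorescent compounds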;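 note: AP2 carries R879A mutation and is captured from E. coli lysate; bead-bound FITC arrestin peptide fluorescence measuring arrestin peptide binding to AP2; 0% = DMSO wells and 100% = excess unlabeled arrestin peptide control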); conditions: FITC arrestin peptide, at 10 µM, stronger effect = higher value, AP2 beta2 appendage fragment, R879A mutant
# Sequence of AP-2 complex subunit beta (Homo sapiens) (P63010 whole entry, looked up, the tested form may be a part, one chain of several): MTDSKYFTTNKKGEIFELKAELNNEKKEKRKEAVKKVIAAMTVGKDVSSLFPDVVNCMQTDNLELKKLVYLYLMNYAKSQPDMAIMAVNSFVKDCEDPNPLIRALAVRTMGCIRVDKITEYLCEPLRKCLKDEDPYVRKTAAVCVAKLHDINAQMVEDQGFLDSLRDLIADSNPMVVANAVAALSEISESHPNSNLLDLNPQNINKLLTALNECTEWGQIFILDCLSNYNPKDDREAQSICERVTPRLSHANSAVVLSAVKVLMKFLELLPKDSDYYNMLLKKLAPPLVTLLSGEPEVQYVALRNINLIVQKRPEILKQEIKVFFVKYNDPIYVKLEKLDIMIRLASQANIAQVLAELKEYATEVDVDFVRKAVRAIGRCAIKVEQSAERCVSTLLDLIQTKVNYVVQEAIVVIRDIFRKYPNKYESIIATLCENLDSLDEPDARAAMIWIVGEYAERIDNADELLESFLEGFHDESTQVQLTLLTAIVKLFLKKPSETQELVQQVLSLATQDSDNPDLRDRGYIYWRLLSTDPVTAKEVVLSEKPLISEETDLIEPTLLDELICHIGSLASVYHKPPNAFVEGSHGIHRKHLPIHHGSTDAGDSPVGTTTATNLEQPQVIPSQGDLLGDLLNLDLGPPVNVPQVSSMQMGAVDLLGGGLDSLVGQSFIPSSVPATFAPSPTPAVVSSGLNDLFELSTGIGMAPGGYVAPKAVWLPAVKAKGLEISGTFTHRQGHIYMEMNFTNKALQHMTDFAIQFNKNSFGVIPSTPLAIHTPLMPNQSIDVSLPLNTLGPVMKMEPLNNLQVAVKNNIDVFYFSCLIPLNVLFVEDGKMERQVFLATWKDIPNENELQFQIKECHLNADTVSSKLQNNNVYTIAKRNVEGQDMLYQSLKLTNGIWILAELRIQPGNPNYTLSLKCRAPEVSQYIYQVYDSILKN
# [12] = yeast V-ATPase proton transport modulators, S. cerevisiae, pHLuorin, HTS validation (AID 504600; in the data active = response above about 15%;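 note: plate controls were DMSO for no effect and reference compound for full effect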); conditions: S. cerevisiae pHLuorin cytosolic pH, at 10 µM, stronger effect = higher value
# [13] = system: anti-desmoglein-3 scFv antibody binding to human DSG3; test: inhibitors of anti-DSG3 scFv binding to DSG3, pilot screen, biochemical, validation compound set, bead-based, flow cytometry (AID 588368;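 active = binding below the plate cutoff, the plate median minus 3 SD, with a reading above zero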;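 note: signal is the median channel fluorescence of bead-bound GFP antibody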); conditions: Protein G beads, DSG3-Fc, scFv-GFP binding, at 10 µM, stronger effect = lower value
# [14] = inhibitors of fungal efflux pumps CDR1, CDR2, MDR1, pilot screen, validation compound set, multiplex, phenotypic (AID 588506;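 active = efflux inhibition above 0.42, the validation set average plus 4 SD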;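 note: Nile Red retained in cells so higher fluorescence means more efflux inhibition; 0 = negative control wells and 1 = enniatin B 25 µM full block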); conditions: S. cerevisiae pump-expressing triplex, Nile Red efflux flow cytometry; at 10 µM; stronger effect = higher value; the pumps come from Candida albicans
# [15] = target: ATP-binding cassette sub-family B member 6 (Homo sapiens) (UniProt Q9NP58); test: ABCB6 transporter inhibitors, pilot screen, K562-ABCB6 cells, flow cytometry, validation set (AID 588550;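 active = inhibition above the screen-wide mean plus 3 SD, about 51%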;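 note: 0% = DMSO wells and 100% = benzethonium chloride 70 µM positive control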); conditions: K562-ABCB6 porphyrin accumulation, 1 h, at 10 µM, stronger effect = higher value
# Sequence of ATP-binding cassette sub-family B member 6 (Homo sapiens) (Q9NP58 whole entry, looked up): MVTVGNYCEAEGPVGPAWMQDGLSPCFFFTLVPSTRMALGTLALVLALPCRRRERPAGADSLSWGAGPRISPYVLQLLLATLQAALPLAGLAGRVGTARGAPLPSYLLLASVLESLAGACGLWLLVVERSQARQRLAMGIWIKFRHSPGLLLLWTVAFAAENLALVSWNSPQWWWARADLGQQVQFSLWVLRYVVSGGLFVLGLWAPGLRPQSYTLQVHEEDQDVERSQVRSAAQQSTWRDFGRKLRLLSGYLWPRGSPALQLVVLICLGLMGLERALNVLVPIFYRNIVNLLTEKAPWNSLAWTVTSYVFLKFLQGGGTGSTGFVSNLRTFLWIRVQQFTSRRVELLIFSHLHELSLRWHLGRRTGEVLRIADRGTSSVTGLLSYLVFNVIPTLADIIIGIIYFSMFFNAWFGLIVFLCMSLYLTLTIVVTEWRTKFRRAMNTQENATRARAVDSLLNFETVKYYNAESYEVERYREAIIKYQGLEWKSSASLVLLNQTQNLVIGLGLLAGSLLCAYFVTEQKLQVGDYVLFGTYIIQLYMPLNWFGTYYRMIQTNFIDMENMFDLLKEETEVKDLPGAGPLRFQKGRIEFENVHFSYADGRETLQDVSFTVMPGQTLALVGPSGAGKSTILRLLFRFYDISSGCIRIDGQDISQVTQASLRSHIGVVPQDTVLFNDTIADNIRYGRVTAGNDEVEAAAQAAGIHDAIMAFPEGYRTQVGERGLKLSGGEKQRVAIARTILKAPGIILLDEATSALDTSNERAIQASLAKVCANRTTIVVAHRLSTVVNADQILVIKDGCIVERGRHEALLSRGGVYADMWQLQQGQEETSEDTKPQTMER
# [16] = promoters of myeloid differentiation in arrested cells, primary screen, cell-based, GFP/MAC1 double positive, flow cytometry, validation set (AID 588685;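 active = differentiation response of at least 50%, scaled between solvent and reference control, from cells with both markers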;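 note: compound exposure lasts four days before antibody staining and flow analysis; 0% = DMSO wells and 100% = 5 µM fulvestrant positive control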); conditions: ER-HoxA9 marrow cells, stronger effect = higher value, normalized: vehicle 0, fulvestrant 100
Structure (SMILES),percent of DMSO control GFP [1],GFP response vs DMSO [2],percent response of DMSO control [3],GFP response vs DMSO [4],"GFP response, % of DMSO [5]",double positive events [6] [%],vesicle binding response [6],inhibition [7],superoxide response (% of plate) [8],aptamer binding inhibition [9],response [10],inhibition [11],response [12],binding (% of control) [13],efflux inhibition (fraction of control) [14],inhibition [15],differentiation response [16]
Cc1cc(=O)oc2c(CN(C)Cc3ccccc3)c(O)ccc12,100% (inactive),106% (inactive),105% (inactive),94.7% (inactive),96.2% (inactive),62.4,434% (inactive),12% (inactive),97.6% (inactive),3% (inactive),0.85% (inactive),-2.59% (inactive),1.53% (inactive),97.4% (inactive),0.11 (inactive),10% (inactive),0.24% (inactive)
Clc1ccc2c(c1)[C@H]1OCC[C@H]1[C@@H](c1ccco1)N2,108% (inactive),105% (inactive),107% (inactive),113% (inactive),88.8% (inactive),54.8,144% (inactive),1.59% (inactive),103% (inactive),-1% (inactive),3.26% (inactive),3.61% (inactive),3.05% (inactive),104% (inactive),0.27 (inactive),-23% (inactive),-16.3% (inactive)
CCOC(=O)c1ncn2c1CN(C)C(=O)c1cc(F)ccc1-2,101% (inactive),96.6% (inactive),96.5% (inactive),107% (inactive),105% (inactive),58.4,200% (inactive),8.29% (inactive),115% (inactive),1% (inactive),3.78% (inactive),-0.66% (inactive),2.2% (inactive),97.7% (inactive),-0.025 (inactive),0% (inactive),7.13% (inactive)
NC(=O)c1ccccc1O,103% (inactive),108% (inactive),92.8% (inactive),95.8% (inactive),97.4% (inactive),64.5,199% (inactive),11.1% (inactive),95.9% (inactive),-1% (inactive),6.88% (inactive),33.5% (inactive),-2.79% (inactive),100% (inactive),1.03 (active),3% (inactive),10.3% (inactive)
NCCc1ccc(O)c(O)c1,98.2% (inactive),107% (inactive),93.1% (inactive),92% (inactive),95.6% (inactive),65.4,831% (inactive),-10.8% (inactive),90.7% (inactive),3% (inactive),11.2% (inactive),11.9% (inactive),-0.98% (inactive),94.3% (inactive),0.08 (inactive),6% (inactive),5.13% (inactive)
CC(=O)Nc1nnc(S(N)(=O)=O)s1,102% (inactive),95.1% (inactive),116% (inactive),88.1% (inactive),102% (inactive),62.4,1080% (inactive),17.2% (inactive),111% (inactive),5% (inactive),-4.02% (inactive),-5.06% (inactive),0.12% (inactive),102% (inactive),0.05 (inactive),16% (inactive),6.11% (inactive)
CC1=CC(=O)c2ccccc2C1=O,101% (inactive),104% (inactive),94.5% (inactive),94.8% (inactive),91.1% (inactive),60.8,105% (inactive),-5.11% (inactive),108% (inactive),1% (inactive),22.2% (inactive),-9.12% (inactive),1.78% (inactive),102% (inactive),-0.21 (inactive),1% (inactive),14.4% (inactive)
c1ccc(CNc2ncnc3nc[nH]c23)cc1,103% (inactive),104% (inactive),90.8% (inactive),90.1% (inactive),97.8% (inactive),63.6,581% (inactive),9.92% (inactive),93.5% (inactive),6% (inactive),1.86% (inactive),-1.71% (inactive),-1.37% (inactive),94.8% (inactive),0.11 (inactive),3% (inactive),7.09% (inactive)
CCOc1ccc(N2C(=O)CC(NCCNc3ccc([N+](=O)[O-])cn3)C2=O)cc1 (stereo not drawn),103% (inactive),95.6% (inactive),106% (inactive),98% (inactive),93% (inactive),53.2,145% (inactive),15% (inactive),94.4% (inactive),0% (inactive),1.65% (inactive),-8.05% (inactive),4.15% (inactive),98.8% (inactive),0.06 (inactive),8% (inactive),-4.57% (inactive)
CCOc1ccc(C(NC(C)=O)c2ccc(OC)c(OC)c2)cc1 (stereo not drawn),99.8% (inactive),104% (inactive),99.3% (inactive),101% (inactive),100% (inactive),58.9,28% (inactive),-20.4% (inactive),107% (inactive),5% (inactive),-0.66% (inactive),-21.1% (inactive),-0.46% (inactive),99.2% (inactive),-0.63 (inactive),8% (inactive),0% (inactive)
Cc1ccc(N2C(=O)c3ccccc3C2=O)cc1C,105% (inactive),104% (inactive),107% (inactive),99.1% (inactive),94.8% (inactive),63.4,121% (inactive),6.95% (inactive),99.1% (inactive),3% (inactive),-0.69% (inactive),-6.64% (inactive),0.36% (inactive),101% (inactive),0.24 (inactive),0% (inactive),-3.11% (inactive)
CC(=O)Nc1ccccc1C(=O)C(=O)Nc1ccccc1,99.1% (inactive),99.6% (inactive),99.6% (inactive),114% (inactive),97.5% (inactive),60.9,83.6% (inactive),6.4% (inactive),102% (inactive),1% (inactive),-12.9% (inactive),35.2% (inactive),-3.86% (inactive),95.3% (inactive),-0.35 (inactive),2% (inactive),29.6% (inactive)
O=C1[C@@H]2CSCN2C(=O)CN1Cc1ccc(F)cc1,107% (inactive),95.2% (inactive),106% (inactive),82% (inactive),94.8% (inactive),61.3,235% (inactive),-3.16% (inactive),111% (inactive),2% (inactive),5.93% (inactive),-4.78% (inactive),-2.17% (inactive),83.8% (inactive),-0.21 (inactive),6% (inactive),-21.6% (inactive)
CCOc1ccc(C(=O)NCC2(c3ccccc3)CCOCC2)cc1,99.8% (inactive),97.7% (inactive),108% (inactive),105% (inactive),108% (inactive),63.3,172% (inactive),-13.2% (inactive),95.9% (inactive),-4% (inactive),-2.34% (inactive),-4.75% (inactive),-1% (inactive),107% (inactive),-0.11 (inactive),11% (inactive),10.1% (inactive)
Cc1ccc(C)c(OCCCC(C)(C)C(=O)O)c1,98% (inactive),97.2% (inactive),95.4% (inactive),122% (inactive),89.6% (inactive),62.8,203% (inactive),-0.45% (inactive),104% (inactive),4% (inactive),-7.3% (inactive),-6.6% (inactive),4.38% (inactive),96.4% (inactive),0.05 (inactive),10% (inactive),6.11% (inactive)
CN(C)CCN(Cc1ccc(Cl)cc1)c1ccccn1,107% (inactive),112% (inactive),114% (inactive),114% (inactive),118% (inactive),61.2,125% (inactive),0.25% (inactive),96% (inactive),-4% (inactive),-7.41% (inactive),54.2% (active),-5.25% (inactive),97.3% (inactive),0.37 (inactive),8% (inactive),-19.2% (inactive)
O=C1C(=O)c2ccccc2C(O)=C1c1ccccc1F,111% (inactive),99.9% (inactive),71.2% (inactive),109% (inactive),85% (inactive),54.9,15.9% (active),-11.8% (inactive),175% (inactive),6% (inactive),4.63% (inactive),5.16% (inactive),0.28% (inactive),99% (inactive),0.46 (active),5% (inactive),14.1% (inactive)
Cc1ccc2c(c1)C(O)(C1COC(C)(C)CC1=O)C(=O)N2C (stereo not drawn),107% (inactive),105% (inactive),104% (inactive),99.1% (inactive),98.8% (inactive),59.3,214% (inactive),12.3% (inactive),103% (inactive),2% (inactive),-0.64% (inactive),-0.06% (inactive),-9.91% (inactive),102% (inactive),0.05 (inactive),12% (inactive),23.2% (inactive)
COc1ccc(-c2csc(-c3cccnc3)n2)cc1C,98.2% (inactive),111% (inactive),91% (inactive),95.7% (inactive),84.4% (inactive),59.8,170% (inactive),0.94% (inactive),102% (inactive),4% (inactive),3.47% (inactive),7.91% (inactive),-1.19% (inactive),102% (inactive),0.12 (inactive),3% (inactive),4% (inactive)
